Marburg entry inh: Marburg virus entry inhibition. Marburg virus pseudotyped entry inhibition, cell reporter. Potency, µM (series often up to 37.8 µM), hits mostly inhibitors. 300,000 tested, 1.8% active. AID 540276; calls by dose curve; tested in HEK293 cells
HCV inh: inhibitors of hepatitis C virus infection | 340,000 tested, 3.4% active | Huh7.5.1 HCVcc-Cre infection, luciferase reporter, 44 h | Potency, µM (top dose mostly 41.8 µM), most hits filed as inhibitors
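Whole-lifecycle infectious HCVcc-Cre system; cells 1,000/well, compound then virus (~0.5 moi) added 4 h after plating, 44 h culture. Luciferase read 15 sec following 15 min substrate incubation, room temp.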
LASV entry inh: inhibitors of Lassa virus binding or cell entry; Lassa virus pseudotype entry inhibition, cell reporter; Potency, µM (series often up to 37.9 µM), usual class: inhibitors; 300,000 tested, 1.2% active; AID 540256; calls by dose curve; tested in HEK293 cells; also: nearly all actives have a fitted effect of over 50% in size
FMDV antiviral: foot and mouth disease virus antiviral activity; 410,000 tested, 1.2% active; AID 1159524; Potency, µM (top dose mostly 57.9 µM), most hits filed as inhibitors; FMDV antiviral cell-based qHTS; calls by dose curve; tested in HEK293T cells; also: read-out not given here; nearly all actives have a fitted effect of over 45% in size
SARS PLpro yeast: SARS-CoV PLP inhibition in yeast. S. cerevisiae expressing SARS-CoV PLpro, growth rescue. Potency, µM (series often up to 32.9 µM), hits mostly activators. 330,000 tested, 0.19% active. AID 485353; calls by dose curve; also: nearly all actives have a fitted effect of over 55% in size
HCMV inh: human cytomegalovirus inhibition; HFF cells, HCMV-luciferase reporter, 72 h; stronger effect = lower value; activity change, negative = inhibition, % at 57.5 µM; 410,000 tested, 4.5% active; in the data active = activity change below about -60%; inconclusive = no clear call, values can overlap the other calls; inactive = above about -39%
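Screen run at 2 compound doses on HFFs infected with reporter HCMV, MOI 1 PFU/cell. Luciferase activity from cell lysates at 72 h post infection gave inhibition relative to buffer-only and Salinomycin wells.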
G2M arrest HeLa: HeLa G2/M cell cycle arrest induction. shares compounds with Marburg entry inh. AID 2441. 25 tested, 60% active. HeLa cell cycle G2/M arrest, Hoechst DNA content imaging. Potency, µM, usual class: inhibitors
WI-38 tox: counter-screen for perinucleolar compartment inhibitors: WI-38 cytotoxicity; shares compounds with Marburg entry inh; WI-38 normal lung fibroblasts, ATPLite luminescence ATP viability, 24 h; Potency, µM (titrated, usually from 46.1 µM), usual class: inhibitors; 120 tested, under 10 active
PNC inh conf: confirmation of perinucleolar compartment assembly inhibitors | shares compounds with Marburg entry inh | PC3M PTB-GFP, PNC prevalence imaging, 16 h | Potency, µM (top dose mostly 46.1 µM), most hits filed as inhibitors | 120 tested, 50% active
PC3M casp3-7: PC3M caspase 3/7 activation by PNC inhibitor hits. shares compounds with Marburg entry inh. AID 2731. activity change, positive = activation, % at 46.1 µM. PC3M-GFP caspase 3/7 activation, luminescence, 24 h. 120 tested, under 10 active
HCV confirm: HCV inhibition, cherry-pick confirmation; 640 tested, 78% active; shares compounds with HCV inh; Potency, µM (highest dose often 41.8 µM), hits mostly inhibitors; HCVcc-Cre infectious virus cell assay, luciferase, inhibition; also: nearly all actives have a fitted effect of over 80% in size
HCV host tox: host cell cytotoxicity counter-screen for HCV inhibitors; shares compounds with HCV inh; HCV host cell line cytotoxicity counterscreen; Potency, µM (top dose mostly 41.8 µM), hits mostly inhibitors; 640 tested, 22% active;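 also: 44 h compound exposure; nearly all actives have a fitted effect of over 55% in size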
Hits are given with their value; - = inactive; ? = inconclusive; . = no result given; ! = repeats disagree. Most compounds without a hit are left out; they make up all but 8% or so of the library. Unless noted, calls follow the shape of the dose curve; as a rule, active = well fitted curve in the direction sought with a large enough effect; inconclusive = small, poorly fitted or top-dose-only effect, or another doubt; inactive = no such curve, though single readings can be large; an effect the other way counts as inactive or inconclusive.

SMILES | Marburg entry inh | HCV inh | LASV entry inh | FMDV antiviral | SARS PLpro yeast | HCMV inh | HCV confirm | HCV host tox | others
COc1nn(-c2ccccc2)c(=O)c(Cl)c1Cl | ? | 4µM | ? | 14µM | - | -102 | 8.9µM | 7.9µM
CCOC(=O)c1c(NC(=O)c2c(-c3ccccc3)noc2C)sc(C)c1-c1ccccc1 | 0.126µM | 7.08µM | ? | ? | - | -102.2 | . | . | WI-38 tox=-;PNC inh conf=1.58µM;PC3M casp3-7=-
COC(=O)Nc1nc2ccc(C(=O)c3cccs3)cc2[nH]1 | 0.159µM! | - | ? | - | . | -75.3 | . | . | G2M arrest HeLa=0.0708
Cc1cc(Cl)ccc1OCC(=O)Nc1ccccc1CO | - | 3.16µM | ? | - | - | - | 7.91µM | -
COC(=O)c1cc(C(=O)c2ccc(Cl)cc2)n2c(=O)/c(=C\N(C)C)sc12 | - | 2.8µM | - | - | - | - | 7.9µM | -
Cc1cccc(NC2=C/C(=N/S(=O)(=O)c3cccs3)c3ccccc3C2=O)c1 | ? | 2.82µM | 3.16µM | ? | - | - | . | . | WI-38 tox=?;PNC inh conf=14.1µM;PC3M casp3-7=?
Cc1c(C(=O)NCC(C)(C)N2CCOCC2)cnn1-c1nccc(-c2cccs2)n1 | . | . | . | - | . | . | . | .
O=[N+]([O-])c1cccc(-c2noc3ccccc23)c1 | . | . | . | . | . | - | . | .
COc1cccc(C(=O)Nc2ccc3c(c2)CCCN3C(=O)c2cccs2)c1OC | . | 4.5µM | ? | - | - | - | 25µM | ?
COc1ccc(NC(=O)Cn2nnc(C(=O)NCc3ccccc3Cl)c2N)cc1Cl | . | . | - | - | . | - | . | .
Cc1ccccc1-n1cc(CNC(=O)CN2Cc3ccccc3OC(C)C2)cn1 (centres undefined) | . | . | . | - | . | . | . | .
CCN(CC)S(=O)(=O)c1ccc(Oc2ccc(S(=O)(=O)N(CC)CC)cc2)cc1 | ? | 2.8µM | 15µM | ? | - | - | 2.5µM | 2.8µM
COc1ccc2nc3sc(C(=O)NCCCN4CCc5ccccc5C4)cc3cc2c1 | ? | 10µM | ? | - | - | - | . | . | WI-38 tox=?;PNC inh conf=-;PC3M casp3-7=-
Cc1c(NC(=O)COC(=O)c2cc(-c3ccc(-c4ccccc4)cc3)nc3ccccc23)c(=O)n(-c2ccccc2)n1C | 0.581µM | - | 0.891µM | - | - | -97.2 | . | . | WI-38 tox=7.94µM;PNC inh conf=2µM;PC3M casp3-7=-
CCc1cc2c(nc1CC)CCN(CCC(C)=NOC[C@H]1O[C@H](c3ccccc3)C=C[C@H]1Oc1ccc(OC)cc1)C2 | - | . | . | . | . | . | . | .
COCCn1c(C)cc(C2=NNC(=Nc3ccc(Cl)cc3Cl)SC2)c1C | ? | - | - | - | - | - | . | .
N#C/C(=C\c1c(Oc2ccc(F)cc2)nc2ccccn2c1=O)c1nc2ccccc2s1 | ? | . | ? | - | . | - | . | .
COc1cc(/C=N/NC(=O)c2cccc(S(=O)(=O)N3CCOCC3)c2)cc(OC)c1O | - | - | - | - | - | - | . | .
COc1ccc(Cl)cc1NC(=O)c1nnn(Cc2cccc(C(F)(F)F)c2)c1N | ? | . | - | ? | . | - | . | .
Cc1ccc(OCCn2cc(C(=S)N3CCCC3)c3ccccc32)cc1C | 3.16µM | ? | 2.82µM | - | - | -97.9 | . | . | WI-38 tox=-;PNC inh conf=7.94µM;PC3M casp3-7=-
CCN(Cc1ccccc1)c1ccc(/C=N/NC(=O)c2cccc(S(=O)(=O)N3CCOCC3)c2)cc1 | ? | ? | ? | ? | - | ? | 5.6µM | -
CCc1c(C)c2ccc(O)c(CN3CCCC3)c2oc1=O | - | - | ? | - | - | - | . | .
Cc1cc2ccccc2n1CCNC(=O)c1ccc(Br)cc1 | - | . | - | - | . | ? | . | .
COc1ccc(N=Nc2c(C)[nH]c3ccccc23)cc1 | ? | 7.08µM | - | - | . | - | 19.9µM | -
O=C(NCCCN1CCOCC1)c1onc(CSc2ccncc2)c1C(=O)NCCCN1CCOCC1 | . | - | . | - | . | - | . | .
SMILES | Marburg entry inh | HCV inh | LASV entry inh | FMDV antiviral | SARS PLpro yeast | HCMV inh | HCV confirm | HCV host tox | others
COc1ccc(NC(=S)NCCSc2ccc(Cl)cc2)c(OC)c1 | ? | 5.62µM | ? | - | - | - | 25µM | -
CCCSc1cc(N2CCN(C)CC2)nc(-c2ccc(OC)cc2)n1 | ? | 14.1µM | ? | - | - | - | . | . | WI-38 tox=-;PNC inh conf=?;PC3M casp3-7=-
COc1cc(/C=N/n2nnnc2Nc2ccccc2)cc(OC)c1OC | ? | ? | - | - | - | . | ? | -
C/C(CCc1oc2ccccc2c1-c1ccc(C)o1)=N/O | ? | 7.9µM | - | - | - | - | 25µM | -
CCCCCCCCCCCCCCCCCC(=O)NCC(COP(=O)([O-])OCC[N+](C)(C)C)OCC (centres undefined) | 20µM | . | ? | . | . | . | . | . | G2M arrest HeLa=?
O=C(COc1ccccc1)N1c2ccccc2Sc2ccccc21 | ? | ? | - | - | - | - | . | .
C=CCn1c(N)cc(=O)nc1SCC(=O)Nc1ccc(C(=O)OCC)cc1 | - | - | - | - | - | - | . | .
C[C@H]1CC[C@H]2C(=O)N(Cc3ccccc3)C[C@@H](O)CN2[C@H]1c1cccc(Br)c1 | - | . | ? | . | . | . | . | .
O=C(NC1CCS(=O)(=O)C1)/C(=C/c1ccco1)NC(=O)c1ccccc1 (centres undefined) | - | 7.1µM | - | - | - | - | - | -
Cc1onc(-c2ccccc2Cl)c1C(=O)Nc1ccccc1C(=O)NC(C)C | 9.2µM | 4.5µM | ? | . | - | ? | 22µM | ?
Cc1ccc(NC(=O)OC[C@@H]2CSCCS(=O)(=O)N2)cc1 | ? | . | . | . | . | - | . | .
Cc1cc(C(C)(C)C)ccc1OCCN1CCCC1 | ? | - | - | - | - | - | . | .
CNC(=O)N(O)C1N(NC(=O)Nc2ccccc2)C(=S)SC1(C)C (centres undefined) | ? | ? | - | - | . | - | . | .
CCCCCC(=O)N1C[C@H](O)[C@@H](n2cc(-c3ccc(F)cc3)nn2)C[C@H]1c1ccccc1 | . | . | - | . | . | . | . | .
Cc1ccc(S(=O)(=O)N2CCC(=O)N(CCOCc3ccc(C(F)(F)F)cc3)CC2)cc1 | 16.4µM | ? | ? | ? | - | ? | 2.23µM | ?
O=C(NCCc1ccccc1Cl)c1ccc2c(c1)nc1n2CCOC1 | . | . | - | - | . | - | . | .
Cc1ccc(N/C=C(\C#N)c2ccc(OCCCF)cc2)cc1 | - | ? | - | - | - | - | . | .

Screening data (PubChem)
